# Inconclusive results are not listed. Values without a mark were called inactive. Activity calls are given as the source filed them. The call rests on the fitted dose curve; in most records, active means well fitted inhibition curve with a large enough effect; inconclusive means small, poorly fitted or top-dose-only effect; inactive means flat fitted curve, though single readings scatter.
# Key:
# [1] = qHTS profiling for inhibitors of Plasmodium falciparum proliferation (AID 504749); further: nearly all actives have a fitted effect of over 60% in size;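 on activity, negative = inhibition: 0% = DMSO vehicle and full inhibition = artemisinin control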; conditions: P. falciparum in erythrocytes, SYBR Green DNA, 72 h
# Outline: (§1)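 Each compound contacts P. falciparum-infected red blood cells for 72 h at 37 C; lysis buffer (Tris, EDTA, saponin, Triton X, SYBR Green I) is added and fluorescence measured next morning; values normalized to controls.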
# 3D7 = test: as above; conditions: P. falciparum in erythrocytes, SYBR Green DNA, 72 h; series mostly up to 28.7 µM
# Outline: as §1
# 7G8 = test: as above; conditions: P. falciparum in erythrocytes, SYBR Green DNA, 72 h; series mostly up to 28.7 µM
# Outline: as §1
# [2] = at 28.7 µM (top of the series), parasite line A
# [3] = at 28.7 µM (top of the series), parasite line B
# [4] = at 12.8 µM (top of the series), parasite line A
# [5] = at 12.8 µM (top of the series), parasite line B
# Potency means the concentration at half of the fitted maximal effect.
structure (smiles),measurement,setting,value
CCC1(CC)C(=O)C=CNC1=O,"activity, negative = inhibition",[1]; [2],10.7%
same,"activity, negative = inhibition",[1]; [3],6.45%
same,Potency,3D7,inactive
same,Potency,7G8,inactive
O=C1CN=C(c2ccccc2)c2cc([N+](=O)[O-])ccc2N1,"activity, negative = inhibition",[1]; [2],0.461%
same,"activity, negative = inhibition",[1]; [3],15.1%
same,Potency,3D7,inactive
same,Potency,7G8,inactive
CCCCCCC(=O)CCCCCC/C=C/C[C@@H](O)[C@H](O)[C@@](N)(CO)C(=O)O,"activity, negative = inhibition",[1]; [2],16.1%
same,"activity, negative = inhibition",[1]; [3],7.92%
same,Potency,3D7,inactive
same,Potency,7G8,inactive
O=c1oc2ccccc2c(O)c1Cc1c(O)c2ccccc2oc1=O,"activity, negative = inhibition",[1]; [4],7.78%
same,"activity, negative = inhibition",[1]; [5],2.51%
same,Potency,3D7,inactive
same,Potency,7G8,inactive
CCOC(=O)CC(SP(=S)(OC)OC)C(=O)OCC (stereo unspecified),"activity, negative = inhibition",[1]; [2],10.2%
same,"activity, negative = inhibition",[1]; [3],-3.96%
same,Potency,3D7,inactive
same,Potency,7G8,inactive
Cc1ncsc1CCCl,"activity, negative = inhibition",[1]; [2],12%
same,"activity, negative = inhibition",[1]; [3],0.0082%
same,Potency,3D7,inactive
same,Potency,7G8,inactive
Nc1ccccc1C(=O)O,"activity, negative = inhibition",[1]; [2],15.6%
same,"activity, negative = inhibition",[1]; [3],4.96%
same,Potency,3D7,inactive
same,Potency,7G8,inactive
c1ccc2c(c1)sc1ccccc12,"activity, negative = inhibition",[1]; [2],-4.2%
same,Potency,3D7,inactive
same,Potency,7G8,inactive
CCCCC/C=C\C/C=C\C/C=C\C/C=C\CCCC(=O)NCC(=O)O,"activity, negative = inhibition","[1]; at 2.67 µM (top of the series), parasite line A",-21.1%
same,"activity, negative = inhibition","[1]; at 2.67 µM (top of the series), parasite line B",4.55%
same,"activity, negative = inhibition",3D7,-0.415% [at 2.67 µM]
same,"activity, negative = inhibition",7G8,-4.42% [at 2.67 µM]
CCCC(C)(COC(N)=O)COC(N)=O,"activity, negative = inhibition",[1]; [2],5.3%
same,"activity, negative = inhibition",[1]; [3],9.68%
same,Potency,3D7,inactive
same,Potency,7G8,inactive
Clc1ccc(C(c2ccc(Cl)cc2)C(Cl)(Cl)Cl)cc1,"activity, negative = inhibition",[1]; [2],4.12%
same,Potency,7G8,8.91 µM (active)
CN1C(=O)C(O)N=C(c2ccccc2)c2cc(Cl)ccc21 (stereo unspecified),"activity, negative = inhibition",[1]; [2],4.85%
same,Potency,3D7,inactive
same,Potency,7G8,inactive
CC(C)(C)NCC(O)c1cc(Cl)c(N)c(C(F)(F)F)c1 (stereo unspecified),Potency,[1]; parasite line A,14.1 µM (active)
same,Potency,[1]; parasite line B,4.47 µM (active)
same,Potency,3D7,inactive
same,Potency,7G8,4.47 µM (active)
CN1CCC(O)(c2ccc(F)cc2)C(C(=O)c2ccc(F)cc2)C1 (stereo unspecified),"activity, negative = inhibition",[1]; [2],-7.61%
same,"activity, negative = inhibition",[1]; [3],-4.09%
same,Potency,3D7,inactive
same,Potency,7G8,inactive
CCC(C)(C)c1ccc(O)cc1,"activity, negative = inhibition",[1]; [2],2.92%
same,"activity, negative = inhibition",[1]; [3],14.5%
same,Potency,3D7,inactive
same,Potency,7G8,inactive
C=CCN1C[C@H](C)N([C@H](c2ccc(C(=O)N(CC)CC)cc2)c2cccc(OC)c2)C[C@H]1C,Potency,[1]; parasite line A,10 µM (active)
same,Potency,7G8,5.01 µM (active)
C[C@]12CCC(=O)C=C1CC[C@@H]1[C@@H]2CC[C@]2(C)C(=O)CC[C@@H]12,"activity, negative = inhibition",[1]; [2],-9.45%
same,"activity, negative = inhibition",[1]; [3],3.53%
same,Potency,3D7,inactive
same,Potency,7G8,inactive
Clc1ccc2c(c1)C(c1ccccc1)=NCc1nncn1-2,"activity, negative = inhibition",[1]; [2],-1.68%
same,"activity, negative = inhibition",[1]; [3],10.3%
same,Potency,3D7,inactive
same,Potency,7G8,inactive
O=C1c2ccccc2C(=O)c2ccccc21,"activity, negative = inhibition",[1]; [2],-2.68%
same,"activity, negative = inhibition",[1]; [3],6.43%
same,Potency,7G8,5.01 µM (active)
CN1C(=O)NC(=O)C(C)(C2=CCCCC2)C1=O (stereo unspecified),"activity, negative = inhibition",[1]; [3],7.06%
same,Potency,3D7,inactive
same,Potency,7G8,inactive
O=C1OC(c2ccc(O)c(S(=O)(=O)O)c2)(c2ccc(O)c(S(=O)(=O)O)c2)c2c(Br)c(Br)c(Br)c(Br)c21,"activity, negative = inhibition",[1]; [2],4.12%
same,"activity, negative = inhibition",[1]; [3],7.49%
same,Potency,3D7,inactive
same,Potency,7G8,inactive
O=C(N/N=C/c1ccc([N+](=O)[O-])o1)c1cc([N+](=O)[O-])cc([N+](=O)[O-])c1O,Potency,[1]; parasite line A,0.447 µM (active)
same,Potency,[1]; parasite line B,0.0708 µM (active)
same,Potency,3D7,0.891 µM (active)
same,Potency,7G8,inactive
COP(=S)(OC)Oc1ccc(S(=O)(=O)N(C)C)cc1,"activity, negative = inhibition",[1]; [2],14.2%
same,"activity, negative = inhibition",[1]; [3],1.31%
same,Potency,3D7,inactive
same,Potency,7G8,inactive
NNc1ccccc1,"activity, negative = inhibition",[1]; [2],7.49%
same,Potency,3D7,inactive
same,Potency,7G8,inactive
CNC(C)(C)Cc1ccccc1,"activity, negative = inhibition",[1]; [4],5.96%
same,"activity, negative = inhibition",[1]; [5],5.61%
same,Potency,3D7,inactive
same,Potency,7G8,inactive
